Measured values reported in ChEMBL document CHEMBL3988442, “University of Dundee, Small-Polar-MMV Screening Library” (2021).
In all, about 66,000 compounds went through this assay and about 960 (1.5%) showed an effect of 50% or more. The entries come from a sample that favours strong results as a whole.

Tested on: Trypanosoma brucei
Assay: Trypanosoma brucei 72 hour study
Type: functional, organism-based
Set-up: scale not given: in the data most compounds retested in dose-response had high values

Row | SMILES | Percent Effect (30 µM, 30.03 µM) | Percent Effect (30.3 µM, […])
1 | O=C(O)C(F)(F)F.O=C(O)C(F)(F)F.O=C([C@H]1C[C@H]2OCC[C@H]2N(Cc2cccnc2)C1)N1CCCCO1 |  | -300.7%
2 | Cc1cc(CN2C[C@@H]3COC[C@H](C(=O)N4CCCCO4)[C@@H]3C2)no1.O=C(O)C(F)(F)F |  | -104.8%
3 | CN(C)CCN1CCN(Cc2cccs2)Cc2cccnc21.O=C(O)C(F)(F)F.O=C(O)C(F)(F)F.O=C(O)C(F)(F)F |  | -59.56%
4 | CCN1C[C@@H]2[C@@H](OC)CCN(C(=O)Cc3ccsc3)[C@@H]2C1.O=C(O)C(F)(F)F |  | -11%
5 | Cc1cccc(CN2C(=O)C[C@H]3[C@@H]2CCN3CC2CC2)n1.O=C(O)C(F)(F)F.O=C(O)C(F)(F)F |  | 9.244%
6 | O=C(O)C(F)(F)F.c1cnc(N2C[C@H]3CCN(Cc4ccncc4)C[C@H]3C2)nc1 |  | -2.942%
7 | COc1cc(C2SCC(=O)Nc3ccsc32)cc(OC)c1O (stereo not drawn) | 23.79% | 
8 | CNC(=O)c1ccc2c(c1)C1(CCN(C(C)C)CC1)C(=O)N2.O=C(O)C(F)(F)F |  | -29.31%
9 | c1cnc(N2CCCC3(CCN(Cc4cccs4)C3)C2)nc1 (stereo not drawn) |  | -58.76%
10 | CCc1ccc(CN2CC[C@@H]3NC(=O)CC[C@@H]32)o1.O=C(O)C(F)(F)F |  | -13.17%
11 | CC(C)CN1CCC2(C1)CN(c1ncccn1)C2.O=C(O)C(F)(F)F | -1.682% | 
12 | O=C(O)C(F)(F)F.O=C(O)C(F)(F)F.c1ccc(N2CC[C@@H]3CN(Cc4ccncc4)CCO[C@@H]3C2)cc1 |  | 99.05%
13 | O=C(O)C(F)(F)F.O=C(O)C(F)(F)F.c1cc(COC[C@]23COC[C@H]2CN(Cc2ccsc2)C3)ccn1 | 16.71% | 
14 | O=C(O)C(F)(F)F.O=C(O)C(F)(F)F.c1cnc(N2CC[C@@H]3CN(Cc4ccncc4)CCO[C@@H]3C2)nc1 |  | -15.11%
15 | CCC1CCCCN1CCc1ccncc1 (stereo not drawn) |  | 96.43%
16 | CCC1CNCc2cc3c(C)ccc(C)c3nc2O1 (stereo not drawn) |  | 58.28%
17 | COCCN1CCN(c2cccc(C)n2)Cc2ccc(C)nc21.O=C(O)C(F)(F)F.O=C(O)C(F)(F)F |  | 60.56%
18 | CN1CC2(CCNCC2)CC1C(=O)NCCCNc1cccnc1 (stereo not drawn) |  | -6.231%
19 | CCOC(=O)[C@@H]1[C@@H](c2ccccc2)CN2CCNC[C@H]12 |  | -24.8%
20 | COCCN1CCN(c2ccc(C)nn2)Cc2ccc(C)nc21.O=C(O)C(F)(F)F.O=C(O)C(F)(F)F |  | 6.262%
21 | Cc1ccc2c(c1)C(NC1CC1)CC21CCNCC1.Cl (stereo not drawn) |  | 51.53%

Row | SMILES | Percent Effect (30 µM, 30.03 µM) | Percent Effect (30.3 µM, […])
22 | Cc1cccc(CN2CC[C@H]3OCC[C@@]3(C(=O)N3CCCO3)C2)n1.O=C(O)C(F)(F)F.O=C(O)C(F)(F)F |  | -52.48%
23 | Cc1noc(C)c1CN1C[C@@H]2COC[C@@H](C(=O)N3CCCO3)[C@@H]2C1 |  | 79.91%
24 | COc1ccccc1C1SCC(=O)Nc2n[nH]cc21 (stereo not drawn) | 40.76% | 
25 | COc1ccc(OC)c(C2SCC(=O)Nc3n[nH]cc32)c1 (stereo not drawn) | 38.65% | 
26 | Cc1nc(CN2CCO[C@@H]3CC(COc4ccccn4)C[C@H]32)cs1.O=C(O)C(F)(F)F.O=C(O)C(F)(F)F (stereo partly drawn) |  | -42.66%
27 | Cn1nc(CN2CCCCC(N)C2)c2c(Cl)cccc21 (stereo not drawn) |  | 88.2%
28 | CN1CC[C@H]2OCC[C@@]2(C(=O)NCCc2ccccn2)C1.O=C(O)C(F)(F)F.O=C(O)C(F)(F)F |  | -17.73%
29 | COCc1cncc2c1CCN(Cc1cccs1)C2.O=C(O)C(F)(F)F.O=C(O)C(F)(F)F |  | -85.33%
30 | Cc1noc(C)c1CN1C[C@@H]2COC[C@H](C(=O)N3CCCO3)[C@@H]2C1 |  | -103.2%
31 | COc1cc(OC)c(C2SCC(=O)Nc3n[nH]cc32)cc1OC (stereo not drawn) | 60.77% | 
32 | Cc1cccc(CN2CCC[C@@H]3CN(C(=O)c4ccco4)C[C@@H]32)n1.O=C(O)C(F)(F)F | -18.06% | 
33 | O=C(Nc1cccnc1)[C@H]1CN(Cc2nccs2)C[C@H]2OCC[C@@H]12.O=C(O)C(F)(F)F.O=C(O)C(F)(F)F.O=C(O)C(F)(F)F | 6.623% | 
34 | COCCN1CCC12CCN(C(=O)c1ccc(C)nc1)C2.O=C(O)C(F)(F)F (stereo not drawn) |  | 8.313%
35 | COc1ncccc1CN1C[C@H]2CCN(c3ncccn3)C[C@H]2C1.O=C(O)C(F)(F)F |  | -7.481%
36 | O=C(O)C(F)(F)F.O=C(O)C(F)(F)F.O=C(O)C(F)(F)F.c1cncc(CN2CCN3C[C@H](Oc4cncnc4)C[C@H]3C2)c1 |  | -85.06%
37 | O=C(O)C(F)(F)F.O=S(=O)(C1CC1)N1CCOC2(CCCN(Cc3ccccn3)C2)C1 (stereo not drawn) |  | -44.45%
38 | O=C(O)C(F)(F)F.O=C(O)C(F)(F)F.O=C(O)C(F)(F)F.c1cc(COC[C@]23COC[C@H]2CN(Cc2ccncc2)C3)ccn1 | -36.39% | 
39 | CCCN1C(=O)CC2(CCCNC2)C1=O.Cl (stereo not drawn) |  | -8.6%
40 | Cc1ccc2c(c1)C1(CCNCC1)CC2NC1CC1.Cl.Cl (stereo not drawn) |  | 15.24%
41 | COc1ccc(C2SCC(=O)Nc3n[nH]cc32)c(OC)c1OC (stereo not drawn) | -21.04% | 
42 | COCCN1CCC2(COCc3cnc(-c4ccccc4)nc32)C1.O=C(O)C(F)(F)F (stereo not drawn) |  | -55.77%

Row | SMILES | Percent Effect (30 µM, 30.03 µM) | Percent Effect (30.3 µM, […])
43 | COC(=O)c1ccc(C2SCC(=O)Nc3c2cnn3C2CCCC2)cc1 (stereo not drawn) | 9.206% | 
44 | O=C(NC[C@]12COC[C@H]1CN(Cc1cccnc1)C2)c1ccsc1.O=C(O)C(F)(F)F.O=C(O)C(F)(F)F | 39.91% | 
45 | Cc1cc(N2CCC(NC(C)Cc3ccsc3)CC2)nc(N)n1 (stereo not drawn) | 101% | 
46 | OCC1N(Cc2ccco2)[C@H]2CC[C@]1(O)CC2 (stereo partly drawn) |  | -9.73%
47 | O=C(O)C(F)(F)F.O=C(O)C(F)(F)F.c1cc(COC[C@]23COC[C@H]2CN(CC2CCC2)C3)ccn1 | 51.43% | 
48 | Cc1cccc(-c2ncc(CNC(C)Cc3ccncc3)cn2)c1 (stereo not drawn) |  | -157.2%
49 | COCCN1CCN(S(C)(=O)=O)Cc2ccc(C)nc21.O=C(O)C(F)(F)F |  | -28.84%
50 | CC(C)N(C)Cc1cncc2c1CCN(CC(=O)N(C)C)C2.Cl.Cl.Cl |  | 7.599%
51 | CN1CCN(S(=O)(=O)c2cccc(F)c2)Cc2cccnc21.O=C(O)C(F)(F)F |  | -5.986%
52 | O=C(C[C@@H]1COC[C@H]2CN(Cc3cccnc3)C[C@@H]12)NCC1CC1.O=C(O)C(F)(F)F.O=C(O)C(F)(F)F |  | -16.86%
53 | CC1CN(CCc2ccncc2)CCO1 (stereo not drawn) | -38.53% | 
54 | Cc1noc(C)c1CN1CC[C@H]2OCC[C@@]2(C(=O)N2CCCC2)C1.O=C(O)C(F)(F)F | -22.78% | 
55 | Cl.Cl.NCC1[C@H]2CN(CCc3ccccc3)C[C@@H]12 (stereo partly drawn) |  | 0.5802%
56 | O=C(NCc1cnn2cccnc12)C1CC2(CCNCC2)CN1 (stereo not drawn) | 54.89% | 
57 | O=C(NCc1ccccn1)[C@]12COC[C@H]1CN(Cc1ccsc1)C2.O=C(O)C(F)(F)F.O=C(O)C(F)(F)F |  | -46.8%
58 | COc1cc(C2SCC(=O)Nc3[nH]ncc32)cc2c1OCO2 (stereo not drawn) |  | 86.32%
59 | CC(C)n1ccc2ccc(C(=O)NC3CN4CCC3CC4)cc21 (stereo not drawn) | -12.75% | 
60 | Cn1ccc2c(C(=O)NC3CN4CCC3CC4)cccc21 (stereo not drawn) | -26.79% | 
61 | O=C1CSC(c2ccc3c(c2)OCO3)c2cnn(C3CCCCC3)c2N1 (stereo not drawn) | 6.351% | 
62 | COc1cc(C2SCC(=O)Nc3[nH]ncc32)c(OC)c2c1OCO2 (stereo not drawn) |  | 5.203%
63 | Cc1cccc(-c2ncc(CNC(C)Cc3ncccc3C)cn2)c1 (stereo not drawn) |  | -134.7%

Row | SMILES | Percent Effect (30 µM, 30.03 µM) | Percent Effect (30.3 µM, […])
64 | CN(C)CCOCc1cncc2c1CCN(C1CCOC1)C2.O=C(O)C(F)(F)F.O=C(O)C(F)(F)F.O=C(O)C(F)(F)F (stereo not drawn) |  | -50.42%
65 | CCC1CNCc2cc3c(OC)ccc(OC)c3nc2O1 (stereo not drawn) |  | 8.287%
66 | CC(Cc1cccc(F)c1)NCc1cnc(N2CCN(C)CC2)nc1 (stereo not drawn) | 94.94% | 
67 | CN(c1ncccc1C#N)C1CCN(CCc2ccncc2)CC1 | -5.163% | 
68 | COc1cc(C2SCC(=O)Nc3n[nH]cc32)cc(OC)c1O (stereo not drawn) | 53.45% | 
69 | COc1c(C2SCC(=O)Nc3[nH]ncc32)cc2c(c1OC)OCO2 (stereo not drawn) |  | 46.19%
70 | Cc1ccc2c(c1)C(NC(C)C)CC21CCNCC1.Cl (stereo not drawn) |  | -30.38%
71 | O=C(O)C1CC2(CCN(c3nccc4ccccc34)CC2)CN1 (stereo not drawn) | 23.73% | 
72 | Fc1ccccc1CN1CCCC2(CCN(c3ncccn3)C2)C1 (stereo not drawn) |  | 102.7%
73 | Cc1cc(CC(C)NC2CCN(CC(C)C)CC2)[nH]n1 (stereo not drawn) | 11.44% | 
74 | Cc1cccc(CN2C[C@@H]3COC[C@H](NS(C)(=O)=O)[C@@H]3C2)n1.O=C(O)C(F)(F)F.O=C(O)C(F)(F)F |  | -15.48%
75 | O=C(C1CCOCC1)N1C[C@H]2CNC[C@H]2C1 |  | 14.48%
76 | O=C(Cc1ccccc1)N1CCC2(CCN2Cc2ccc(F)cc2)C1.O=C(O)C(F)(F)F (stereo not drawn) |  | 10.12%
77 | c1cnc(N2CCCC3(CCN(Cc4ccsc4)C3)C2)nc1 (stereo not drawn) | 44.57% | 
78 | Fc1cccc(CN2CCC3(CCN3c3ncccn3)C2)c1.O=C(O)C(F)(F)F (stereo not drawn) |  | -29.27%
79 | O=C1CSC(c2cccs2)c2cnn(C3CCCC3)c2N1 (stereo not drawn) | 106.7% | 
80 | CN(C)Cc1cncc2c1CCN(C1CCOCC1)C2.Cl.Cl.Cl |  | -35.22%
81 | Cc1cc(N2CCC(NC(C)Cc3ccsc3)CC2)nc(C)n1 (stereo not drawn) | 18.53% | 
82 | CCO[C@@H]1CC[C@H]2[C@H]1OCCN2CC1CCC1.O=C(O)C(F)(F)F | -19.35% | 
83 | Cn1ncc2c(NC3CN4CCC3CC4)nc(-c3ccncc3)nc21 (stereo not drawn) |  | 99.69%
